Laboratory results: PubChem BioAssay (Tox21)
Values joined by “and” are separate entries in the source; they are usually repeats but may differ in a detail not shown here. Equal entries are not always repeated. Records with an inconclusive call do not appear. A number with no mark means an inactive call. Active and inactive are the calls of the source. The call rests on the fitted dose curve; in most records, active means well fitted cell-killing curve with a large enough effect in the repeat runs; inconclusive means weak or mixed curves; inactive means flat fitted curve, though single readings scatter.

Assay: qHTS assay to identify small molecule antagonists of the TGF-beta/Smad signaling pathway - cell viability counter screen (AID 1346824); further: nearly all actives have a fitted effect of over 50% in size
Conditions: SBE-bla HEK293T viability, CellTiter-Glo luminescence; series mostly up to 76.8 µM; viability change, negative = cytotoxic: at the top concentration
Source text: U.S. Tox21 Program National Center for Advancing Translational Sciences [NCATS] NIH Chemical Genomics Center [NCGC] U.S. Environmental Protection Agency [EPA] National Institutes of Environmental Health Sciences [NIEHS] National Toxicology Program [NTP] U.S. Food and Drug Administration [FDA] Tox21 Assay Overview: Transforming growth factor beta (TGF-beta) superfamily consists of a large number of structurally related dimeric proteins that act as hormones or local mediators in regulating a wide range of biological functions. This superfamily includes TGF-betas themselves, the bone morphogenetic proteins (BMPs) and the activins. These ligands induce oligomerization of serine/threonine receptor kinases and phosphorylate the cytoplasmic signaling molecules of Smad protein family. CellSensor SBE-bla HEK 293T cell line (Life Technologies, Carlsbad, CA), responsive to TGF-beta was used to screen Tox21 10K compound library for identification of agonists/antagonists of the Smad signaling pathway. This cell line contains a beta-lactamase reporter gene under control of the Smad binding element (SBE) stably integrated into HEK 293T cells. Also cytotoxicity of the compounds was tested in parallel by measuring the cell viability using CellTiter-Glo assay system in the same wells.
Tox21 Assay Protocol Summary: SBE-bla HEK 293T cells were dispensed at 4,000/well in 5 uL of assay medium into black wall/clear-bottom 1536-well plates using a Multidrop Combi (ThermoFisher Scientific, Waltham, MA) dispenser. After the assay plates were incubated at 37 C and 5% CO2 for an overnight, 23 nL of compounds dissolved in DMSO, positive controls or DMSO only was transferred to the assay plate by a Pintool station (Kalypsys, San Diego, CA). Compound transfer was followed by the addition of 1 uL of 0.25 ng/mL TGF-beta1 or assay buffer using two separate tips of Flying Reagent Dispenser (FRD, Aurora Discovery, San Diego, CA). The assay plates were incubated at 37 C and 5% CO2 for 5 hr. One uL of LiveBLAzer B/G FRET substrate (Life Technologies) was added using a Flying Reagent Dispenser (FRD, Aurora Discovery, San Diego, CA) and the plates were incubated at room temperature for 2 hr. Fluorescence intensity (405 nm excitation, 460 nm and 530 nm emissions) was measured using an Envision plate reader (PerkinElmer, Shelton, CT). For cytotoxicity read, 4 uL of CellTiter-Glo reagent (Promega Corporation, Madison, WI) was added to each well of the assay plates using FRD. After 30 min incubation at room temperature, the luminescence intensity was measured using ViewLux plate reader (PerkinElmer).
On the % scale 0 is the no-effect control and ±100 the full control effect; potency means the concentration at half of the fitted maximal effect.

Compound	viability change, negative = cytotoxic	Potency
Cc1c2ccccc2c(C)c2c1ccc1ccccc12	-27.3%	
Oc1c(I)cc(Cl)c2cccnc12		inactive
CCCCOC(=O)CO	2.57%	
CCO[C@@H]1O[C@H](C(COCc2ccccc2)OCc2ccccc2)[C@H](OCc2ccccc2)[C@H]1O (stereo not given in full)	0.242% [at 35.3 µM]	
C[C@@H](O)[C@H](N)C(=O)O	4.73% [at 15.8 µM]	
CC1=CCC(=C(C)C)CC1	2.5%	
O=C(O)CCN(C1(C(=O)NO)CCCC1)S(=O)(=O)c1ccc(Oc2ccc(F)cc2)cc1	4.67%	
CCCC(=O)OC(C)(C)Cc1ccccc1	0.526%	
COc1ccc2cc1Oc1ccc(cc1)C[C@H]1c3c(cc4c(c3Oc3cc5c(cc3OC)CCN(C)[C@@H]5C2)OCO4)CCN1C	-3.54% [at 35.3 µM]	
CCCCCCCCCCCCCC[N+](C)(C)C		42.2 µM (active) and 54.9 µM (active)
C=C(CC)C(=O)c1ccc(OCC(=O)O)c(Cl)c1Cl		inactive
OC1CCCc2ccccc21 (stereo not given)	5.39%	
CCN(CCN)c1cccc(C)c1		inactive
NC(=O)c1cccc([N+](=O)[O-])c1	2.44%	
CCC(C)n1ncn(-c2ccc(N3CCN(c4ccc(OC[C@H]5CO[C@](Cn6cncn6)(c6ccc(Cl)cc6Cl)O5)cc4)CC3)cc2)c1=O (stereo not given in full)	-18.7% [at 35.3 µM]	
CC(=O)CC(=O)Nc1ccc(S(=O)(=O)O)cc1	0.442%	
CCCCCCCCCCCCCCCC[N+](C)(C)CC		43.8 µM (active)
CCc1ccc(Br)cc1	3.9%	
Cc1c(C)c2c(c(C)c1O)CC[C@@](C)(CCC[C@H](C)CCC[C@H](C)CCCC(C)C)O2	-14.5%	
CC(=O)OCC=C(C)C	-5.11% [at 35.3 µM]	

Compound	viability change, negative = cytotoxic	Potency
Cc1c(F)c(N2CCNC(C)C2)cc2c1c(=O)c(C(=O)O)cn2C1CC1 (stereo not given)	2.18% [at 35.3 µM]	
COc1ccc2c(c1)c(CC(=O)OC/C=C(\C)CC/C=C(\C)CCC=C(C)C)c(C)n2C(=O)c1ccc(Cl)cc1	-9.49% [at 35.3 µM]	
C=CCn1c(=O)n(CC=C)c(=O)n(CC=C)c1=O	1.28%	
C[Si](Cl)(c1ccccc1)c1ccccc1	-8.25%	
CC(C)CCCCCOC(=O)CCS	6.32%	
Cl[Si](Cl)(c1ccccc1)c1ccccc1	4.48%	
CC(CCc1ccccc1)NCC(O)c1ccc(O)c(C(N)=O)c1 (stereo not given)	-1.89%	
CCOC(=O)c1ccc(C2CCC(NC[C@H](O)COc3ccc(O)c(NS(C)(=O)=O)c3)CC2)cc1 (stereo not given in full)	-0.226%	
CC/C=C\CCCCCO	1.68%	
Cc1nc2n(c(=O)c1CCN1CCC(c3noc4cc(F)ccc34)CC1)CCCC2	-2.83% [at 35.3 µM]	
Clc1nnc(Cl)c2ccccc12	-4.34%	
C=CC(=O)Nc1cc2c(Nc3ccc(F)c(Cl)c3)ncnc2cc1OCCCN1CCOCC1	0.429% [at 35.3 µM]	
O=C1CCCCCCCCCCCCCCCO1	13.1%	
COc1ccc(NC(=O)CC(C)=O)cc1	1.34%	
OC1CCC(C2CCCCC2)CC1 (stereo not given)	-5.48%	
C=C(C)c1cccc(C(=C)C)c1	-9.62%	
CCCNCCC	-18.6%	
Cc1c(C)c([N+](=O)[O-])c(C(C)(C)C)c([N+](=O)[O-])c1C	-12.4%	
C=CCCC(=O)/C=C/C1C(C)=CCCC1(C)C (stereo not given)	0.655%	
CC(=O)c1ccc(C(C)=O)cc1	11.5%	
